For 18 compounds, Potency, max response and outcome results are on record in PubChem BioAssay (Tox21).

SMILES strings stand for the structures. “And” between values parts separate entries of the source, which are not always exact repeats. Identical values can stand only once. Inconclusive results are not listed. Values without a mark were called inactive. The source made the active and inactive calls. The call rests on the fitted dose curve; in most records, active means well fitted curve in the direction sought with a large enough effect in the repeat runs; inconclusive means weak or mixed curves; inactive means no such curve, though single readings can be large; an effect the other way counts as inactive or inconclusive.

Test [1] is described as follows: A CellTox Green Cytotoxicity Assay to monitor cytotoxicity in HEK293 cells - 40 hour (AID 1224871). Further: nearly all actives have a fitted effect of over 45% in size. Further: potency means the concentration at half of the fitted maximal effect. The essentials:
(§1)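 Nonlytic real-time cytotoxicity: HEK293 + CellTox Green reagent plated, 5 h preincubation, pintool compound addition (23 nL in DMSO), 37 C for 40 h, fluorescence measured at successive time points.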

Test [2] can be described thus: qHTS RealTime-Glo MT Cell Viability Assay in HEK293 cells - 16 hour (AID 1224872). Further: nearly all actives have a fitted effect of over 50% in size. Further: potency means the concentration at half of the fitted maximal effect. The procedure, abridged:
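Assay medium contained NanoLuc luciferase plus cell-permeant prosubstrate, added with HEK293 cells at 600 cells/well. After 5 h at 37 C/5% CO2 compounds were added; plates stayed at 37 C for 40 h with serial luminescence reads.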

Test [3] is described as follows: qHTS RealTime-Glo MT Cell Viability Assay in HepG2 cells - 8 hour (AID 1224873). Further: nearly all actives have a fitted effect of over 55% in size. Further: potency means the concentration at half of the fitted maximal effect. The essentials:
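HepG2 cells (600/well) mixed with RealTime-Glo MT reagent, settled 5 h at 37 C/5% CO2 before compound addition. Nonlytic NanoLuc luminescence from viable-cell prosubstrate reduction read repeatedly during 40 h treatment at 37 C.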

The nature of test [4]: qHTS RealTime-Glo MT Cell Viability Assay in HEK293 cells - 40 hour (AID 1224874). Further: nearly all actives have a fitted effect of over 50% in size. Further: potency means the concentration at half of the fitted maximal effect. As to conditions: RealTime-Glo luminescence; max response: stronger effect = lower value. The procedure, abridged: (§2)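 Cells were seeded together with NanoLuc luciferase and a prosubstrate that viable cells reduce to a luciferase substrate. After a 5 h incubation at 37 C/5% CO2, compounds were added and luminescence was measured repeatedly during 40 h of treatment.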

A short description of test [5]: A CellTox Green Cytotoxicity Assay to monitor cytotoxicity in HEK293 cells - 24 hour (AID 1224875). Further: nearly all actives have a fitted effect of over 45% in size. Further: potency means the concentration at half of the fitted maximal effect. The essentials:
as §1

Test [6] can be described thus: A CellTox Green Cytotoxicity Assay to monitor cytotoxicity in HepG2 cells - 16 hour (AID 1224876). Further: nearly all actives have a fitted effect of over 45% in size. The procedure, abridged: (§3)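 Read-out is fluorescence of a cyanine dye excluded from live cells that stains DNA of dead HepG2 cells, with signal proportional to cytotoxicity. Plates were read at 0, 8, 16, 24, 32 and 40 h after compound addition.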
Test [7] is described as follows: A CellTox Green Cytotoxicity Assay to monitor cytotoxicity in HepG2 cells - 24 hour (AID 1224878). Further: nearly all actives have a fitted effect of over 45% in size. Further: potency means the concentration at half of the fitted maximal effect. The procedure, abridged:
as §3

Test [8] can be described thus: A CellTox Green Cytotoxicity Assay to monitor cytotoxicity in HepG2 cells - 40 hour (AID 1224879). Further: nearly all actives have a fitted effect of over 40% in size. Further: potency means the concentration at half of the fitted maximal effect. The essentials:
as §3

Test [9] in a line: qHTS RealTime-Glo MT Cell Viability Assay in HEK293 cells - 0 hour (AID 1224880). The essentials:
as §2

The nature of test [10]: qHTS RealTime-Glo MT Cell Viability Assay in HepG2 cells - 32 hour (AID 1224877). Further: nearly all actives have a fitted effect of over 55% in size. Further: potency means the concentration at half of the fitted maximal effect. The procedure, abridged:
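qHTS, HepG2, 600 cells/well, RealTime-Glo (NanoLuc + prosubstrate) added with cells; 5 h preincubation; DMSO compound addition; 37 C; luminescence at 0/8/16/24/32/40 h.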
On the % scale 0 is the no-effect control and ±100 the full control effect.

For `Cc1ccc2c(C)cccc2c1`, the Potency entry in [1], in test [2], in test [3], in test [5], in test [6] and in test [7] was “inactive” each time. The Potency entry in test [8] is “inactive”. For the same compound, in [4], the max response was 4.4%. The compound was called inactive in test [9].

In the case of `Cc1nc(N(C)C)nc(OC(=O)N(C)C)c1C`, the Potency entry in test [1], in test [2], in test [3], in test [5], in test [6] and in test [7] was “inactive” throughout. Further, in [8], the Potency result is “inactive”. Moreover, the max response in test [4] is 2.7%. Besides, the compound was called inactive in [9].

In the case of `CCCBr`, the Potency entry in test [1], in test [2], in [3], in test [5], in [6] and in [8] was “inactive” each time. For the same compound, in [4], the max response was -3.27%. In [9], the outcome was inactive.

`CN1CC[C@]23c4c5ccc(O)c4O[C@H]2[C@@H](O)C=C[C@H]3[C@H]1C5`: the Potency entry in test [1], in [2], in test [3], in test [5], in [6] and in test [8] was “inactive” each time. Moreover, the max response in test [4] was 1.75%. Also, in [9], the compound was called inactive.

As to `CN(C)c1ccc(N=O)cc1`, the Potency is 11 µM (active) and 19.5 µM (active) in test [1]; 15.5 µM (active) and 21.9 µM (active) in test [2]; 49.1 µM (active) and 24.5 µM (active) in test [3]; 13.8 µM (active) and 19.5 µM (active) in test [4]; 13.8 µM (active) and 19.5 µM (active) in test [5]; 34.7 µM (active) in test [10]. The Potency is 49.1 µM (active) in [7]; 34.8 µM (active) and 12.3 µM (active) in [8].

For the compound `CCCCC#N`, the Potency entry in test [1], in test [2], in test [3], in test [5], in [6] and in test [7] was “inactive” each time. For the same compound, the Potency result in test [8] is “inactive”. In addition, the max response in test [4] is -2.33%.

On to `Cc1cccc(C)c1NC1=NCCCS1`, for which the Potency result in test [1], in [2], in test [3], in test [5], in test [6] and in test [7] was “inactive” each time. In addition, the Potency result in test [8] was “inactive”. Also, in test [4], the max response was 0.136%.

For `Cc1ccccc1`, the Potency entry in [1], in [2], in test [3], in [5], in test [6] and in test [10] was “inactive” throughout. For the same compound, the max response in test [4] is 11.7%. The result in [9] was inactive.

With `CN(C)C(=O)Nc1cccc(OC(=O)NC(C)(C)C)c1`, the Potency result in [1], in test [2], in [3], in test [5], in test [6] and in [7] was “inactive” in each case. Further, in [8], the Potency entry is “inactive”. The max response in test [4] was -14.3%. Further, in [9], the compound was called inactive.

Regarding `O=CC=O`, the Potency entry in test [1], in test [2], in test [3], in test [5], in test [6] and in [7] was “inactive” in each case. In addition, in test [8], the Potency entry is “inactive”. Moreover, the max response in test [4] was 2.31%. Also, the compound was classed as inactive in [9].

In the case of `CN(C1CCCCC1)C1CCCCC1`, the Potency entry in test [1], in test [2], in [3], in test [5], in test [6] and in test [7] was “inactive” throughout. For the same compound, the max response in test [4] is -2.03%. For the same compound, the compound was called inactive in [9].

In the case of `O=C(N[C@H]1CN2CCC1CC2)c1ccc2c(c1)OCCO2`, the Potency result in test [1], in [2], in test [3], in test [5], in test [6] and in test [7] was “inactive” throughout. Further, in test [8], the Potency entry is “inactive”. Besides, the max response in test [4] was 0.421%. Besides, in test [9], the outcome was inactive.

As to `CCCCOC(=O)CCC(=O)OCCCC`, the Potency entry in test [1], in [2], in [3], in [5], in [6] and in [10] was “inactive” in each case. In addition, the max response in test [4] was 3.34%. Also, in test [9], the outcome was inactive.

For the compound `Cc1nnc(-c2ccccc2)c(=O)n1N`, the Potency entry in test [1], in test [2], in test [3], in [5], in [6] and in [7] was “inactive” in each case. Further, the Potency entry in test [8] is “inactive”. Moreover, the max response in test [4] was -13.2%. In addition, the compound was classed as inactive in test [9].

Take `CC(C)c1ccc(NC(=O)N(C)C)cc1`: the Potency entry in [1], in test [2], in test [3], in test [5], in test [6] and in test [7] was “inactive” throughout. Further, the max response in test [4] was 3.89%.

Regarding `CCCSP(=S)(OCC)Oc1ccc(SC)cc1` (centres undefined), the Potency result in test [1], in test [2], in [3], in test [5] and in test [6] was “inactive” each time. Also, the max response in test [4] is 3.34%. Besides, in [9], the outcome was inactive.

Turning to `CCOC(=O)C1OC1(C)c1ccccc1` (centres undefined), the Potency result in test [1], in test [2], in [3], in [5], in [6] and in [7] was “inactive” in each case. The Potency result in test [8] was “inactive”. Also, the max response in [4] was 0.105% and 2.55%. For the same compound, the result in test [9] was inactive.

Consider `NC(=S)c1c(Cl)cccc1Cl`, for which the Potency result in test [1], in test [2], in test [3], in test [5], in test [6] and in test [8] was “inactive” each time. Also, in [4], the max response is -2.31%. In addition, the compound was called inactive in [9].
